Experimental data as given in PubChem BioAssay AID652040 (Broad Institute, 2013).
Entries with a potency or affinity are not part of this list. Unmarked numbers belong to inactive results.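 The calls were made as follows: active = falling luciferase signal whose fitted half-maximal concentration is at most twice the top tested dose; inconclusive = flat inhibition between 30 and 70% or a poor curve fit; inactive = the rest.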

Assay: off-target signal loss in HeLa-CEM21 co-culture – HeLa F-luc CTL cells, cherry-picked, counter-screen for HIV-1 Env fusion inhibitor project, dose response (AID 652040);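 also: 0% = median of neutral control wells and -100% = doxycycline 40 µg/mL wells; more negative values mean stronger loss of luciferase signal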
Conditions: HeLa-F-luc CTL cells with CEM21, firefly luciferase counterscreen; series mostly up to 35 µM; activity change, negative = inhibition: at the top concentration

| Structure (SMILES) | activity change, negative = inhibition |
| --- | --- |
| Cc1ccc(Cn2nnnc2CN2CCC(c3nc4ccc(Cl)cc4[nH]3)CC2)cc1 | -3.68% |
| CC(=O)c1c(C)[nH]c(C(=O)OCC(=O)Nc2c(C)cccc2C)c1C | -5.12% |
| Cc1ccc(-c2nnc(N3CCN(C(=O)COc4ccccc4)CC3)c3ccccc23)cc1 | -11% |
| Cn1c(C(=O)N2CCN(c3nc4ccccc4s3)CC2)cc2sccc21 | -4.46% |
| COc1ccc(-c2nn(C)c(=O)c3ccccc23)cc1NC(=O)Cn1nc(C)c2ccccc2c1=O | -17% |
| O=C(Nc1cccn(Cc2c(Cl)cccc2Cl)c1=O)c1ccc(Cl)cc1 | -3.49% |
| CC(Cl)=CCn1c(NCCc2ccccc2)nc2c1c(=O)n(C)c(=O)n2C | 14.4% |
| CCCn1c(Nc2nc3ccccc3n2C)nc2ccccc21 | 21.1% [at 16 µM] |
| CCCCOc1ccc(S(=O)(=O)Nc2cccnc2)cc1 | 4.95% |
| C=CCOc1c(Br)cc(CNc2ccc(NC(=O)C(C)C)c(OC)c2)cc1OC | 3.89% |
| C#CCn1c(=O)c2c(ncn2C)n(C)c1=O | -0.713% |
| Nc1nonc1C(=O)NCCNCc1cc(Br)ccc1OCc1ccccc1F | 101% |
| C=CC[n+]1c(-c2ccc(C)cc2)csc1NNC(=O)Nc1ccccc1 | -1.26% [at 16 µM] |
| Cn1c(CN2CCCCC2)nc2cc(NC(=O)c3ccc(Cl)cc3)ccc21 | 11.5% |
| Cc1nc2sc(C(c3ccco3)N3CCC(Cc4ccccc4)CC3)c(O)n2n1 (centres undefined) | 36.4% |
| Cc1ccc(NC(=O)c2ccc(OCC3CCCO3)cc2)cc1Cl (centres undefined) | 114% |
| CC(c1nc2ccccc2c(=O)[nH]1)N(C)CCOc1ccc(Cl)cc1 (centres undefined) | 0.95% |
| Nc1c(S(=O)(=O)c2ccccc2)cnc2c(-c3ccc(F)cc3)cnn12 | -1.17% |
| COc1ccccc1OCC(=O)c1[nH]c(C)c(C(C)=O)c1C | -10% |
| COc1ccc(/C=C/c2cc(-c3ccc(C)cc3)o[n+]2C)cc1 | 147% |

| Structure (SMILES) | activity change, negative = inhibition |
| --- | --- |
| Cc1ccc(C2CC(=O)c3cnc(N4CCc5ccccc5C4)nc3C2)cc1 (centres undefined) | 3.02% |
| COC(=O)[C@]12CCCCC=C1N(Cc1ccco1)C(=O)[C@H](CC(=O)NCCc1ccccc1OC)C2 | 52.6% |
| O=C(c1ccccc1)N1CCN(c2ncnc3sc4c(c23)CCC4)CC1 | -6.45% |
| C=CC[n+]1c(-c2ccc(OC)c(OC)c2)csc1NNC(=O)Nc1ccccc1 | 22.1% |
| Cc1ccc2[nH]c3c(N4CCN(Cc5ccccc5)CC4)ncnc3c2c1 | 7.7% |
| CC(OC(=O)c1ccc(NC(=O)CC#N)cc1)C(=O)NCCC1=CCCCC1 (centres undefined) | 40.1% |
| O=C(c1cccc(S(=O)(=O)N2CCN(c3ccccc3)CC2)c1)N1CCCC(C(F)(F)F)C1 (centres undefined) | 27.4% |
| C=CCN1C(=S)CC(c2ccccc2)=Nc2ccccc21 | 4.26% |
| CCc1nnc(NC(=O)[C@@H](NC(=O)c2cccc(S(=O)(=O)N(CC)CC)c2)C(C)C)s1 | 34% |
| CCOc1ccccc1C(=O)NCC(=O)NNC(=O)CN(C)S(=O)(=O)c1ccc(Cl)cc1 | -20% |
| Cc1cc(C(=O)NC2CCCc3c2cnn3-c2ccc(C(C)(C)C)cc2)nn1C (centres undefined) | -16.9% |
| COC(=O)[C@H](Cc1ccccc1)NC(=O)Cn1cnc(C(=O)Nc2ccc(C)c(C)c2)n1 | 21.9% |
| CN1C(=O)C2(c3ccccc31)N(C)CC(c1ccccc1)C21SC(=S)N(Cc2ccco2)C1=O (centres undefined) | 4.58% |
| CCOC(=O)[C@@H]1[C@H]2COc3cc(OC)ccc3[C@H]2N2C(=O)N(c3ccc(C(F)(F)F)cc3)C(=O)[C@]12C | 90% [at 16 µM] |
| COc1ccc2c(C)nc(Nc3nc(C)c(C)c(=O)[nH]3)nc2c1 | 156% [at 16 µM] |
| CC(C)OCCCNc1ncnc2c1[nH]c1ccccc12 | 7.69% |
| CC1CCCCN1S(=O)(=O)c1ccc(C(=O)Nc2nnc(-c3cccs3)o2)cc1 (centres undefined) | -5.3% |
| O=C(Nc1ccncc1)c1ccc(Cl)c(S(=O)(=O)N2CCc3ccccc32)c1 | 12.5% |
| Cc1cc(Cl)c(S(=O)(=O)N2CCCC2)cc1OCC(=O)NC1CCCCC1 | 36.3% |
